Results from PubChem BioAssay (NCATS).
Inconclusive results are not listed. Active and inactive are the calls of the source. Calls follow the shape of the dose curve; as a rule, active = well fitted inhibition curve with a large enough effect; inconclusive = small, poorly fitted or top-dose-only effect; inactive = flat fitted curve, though single readings scatter.

Columns and labels:
[1] = qHTS profiling for inhibitors of Plasmodium falciparum proliferation (AID 504749);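 also: 0% = DMSO vehicle and full inhibition = artemisinin control; nearly all actives have a fitted effect of over 60% in size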; conditions: P. falciparum in erythrocytes, SYBR Green DNA, 72 h
Procedure, shortened: (§1)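 Parasite proliferation within erythrocytes, 72 h exposure. Endpoint: SYBR Green I fluorescence after overnight lysis at room temperature. Controls: 0.29 uM artemisinin, DMSO.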

3D7 = assay: as above; conditions: P. falciparum in erythrocytes, SYBR Green DNA, 72 h; series mostly up to 28.7 µM
Procedure, shortened: as §1

7G8 = assay: as above; conditions: P. falciparum in erythrocytes, SYBR Green DNA, 72 h; series mostly up to 28.7 µM
Procedure, shortened: as §1

AA1029 = assay: as above; conditions: P. falciparum in erythrocytes, SYBR Green DNA, 72 h; series mostly up to 28.7 µM
Procedure, shortened: as §1

AS120 = assay: as above; conditions: P. falciparum in erythrocytes, SYBR Green DNA, 72 h; series mostly up to 28.7 µM
Procedure, shortened: as §1

ATS189 = assay: as above; conditions: P. falciparum in erythrocytes, SYBR Green DNA, 72 h; series mostly up to 28.7 µM
Procedure, shortened: as §1

ATS95 = assay: as above; conditions: P. falciparum in erythrocytes, SYBR Green DNA, 72 h; series mostly up to 28.7 µM
Procedure, shortened: as §1

C2A = assay: as above; conditions: P. falciparum in erythrocytes, SYBR Green DNA, 72 h; series mostly up to 28.7 µM
Procedure, shortened: as §1

CP185 = assay: as above; conditions: P. falciparum in erythrocytes, SYBR Green DNA, 72 h; series mostly up to 28.7 µM
Procedure, shortened: as §1

CP191 = assay: as above; conditions: P. falciparum in erythrocytes, SYBR Green DNA, 72 h; series mostly up to 28.7 µM
Procedure, shortened: as §1

CP192 = assay: as above; conditions: P. falciparum in erythrocytes, SYBR Green DNA, 72 h; series mostly up to 28.7 µM
Procedure, shortened: as §1

CP194 = assay: as above; conditions: P. falciparum in erythrocytes, SYBR Green DNA, 72 h; series mostly up to 28.7 µM
Procedure, shortened: as §1

CP201 = assay: as above; conditions: P. falciparum in erythrocytes, SYBR Green DNA, 72 h; series mostly up to 28.7 µM
Procedure, shortened: as §1

[2] = at 28.7 µM (top of the series), parasite line A
[3] = at 28.7 µM (top of the series), parasite line B
[4] = at 12.8 µM (top of the series), parasite line A
[5] = at 12.8 µM (top of the series), parasite line B

Cc1cc(C)nc(NS(=O)(=O)c2ccc(N)cc2)n1
inactive: activity, negative = inhibition [1, 2] 7.93% | activity, negative = inhibition [1, 3] 10.9% | Potency (3D7) | Potency (7G8) | Potency (AA1029) | Potency (AS120) | Potency (ATS189) | Potency (ATS95) | Potency (C2A) | Potency (CP185) | outcome (CP191) | outcome (CP192) | outcome (CP194) | outcome (CP201)

COc1ccc(NS(=O)(=O)c2ccc(N)cc2)nn1
inactive: activity, negative = inhibition [1, 4] 2.8% | activity, negative = inhibition [1, 5] 13.5% | Potency (3D7) | Potency (7G8) | Potency (AA1029) | Potency (AS120) | Potency (ATS189) | Potency (ATS95) | Potency (C2A) | Potency (CP185) | outcome (CP191) | outcome (CP192) | outcome (CP194) | outcome (CP201)

Cc1c(N(C)C)c(=O)n(-c2ccccc2)n1C
inactive: activity, negative = inhibition [1, 2] 13.7% | activity, negative = inhibition [1, 3] 18.1% | Potency (3D7) | Potency (7G8) | Potency (AA1029) | Potency (AS120) | Potency (ATS189) | Potency (ATS95) | Potency (C2A) | Potency (CP185) | outcome (CP191) | outcome (CP192) | outcome (CP194) | outcome (CP201)

COc1ccc(C(=O)N2CCN(CC(=O)N3CCOCC3)CC2)cc1
inactive: activity, negative = inhibition [1, 2] 2.87% | activity, negative = inhibition [1, 3] 20.6% | Potency (3D7) | Potency (7G8) | Potency (AA1029) | Potency (AS120) | Potency (ATS189) | Potency (ATS95) | Potency (C2A) | Potency (CP185) | outcome (CP191) | outcome (CP192) | outcome (CP194) | outcome (CP201)

CC[N+](CC)(CC(=O)Nc1c(C)cccc1C)Cc1ccccc1
inactive: activity, negative = inhibition [1, 2] 15.1% | activity, negative = inhibition [1, 3] 8.11% | Potency (3D7) | Potency (7G8) | Potency (AA1029) | Potency (AS120) | Potency (ATS189) | Potency (ATS95) | Potency (C2A) | Potency (CP185) | outcome (CP191) | outcome (CP192) | outcome (CP194) | outcome (CP201)

CN1CCCN=C1COC(=O)C(O)(c1ccccc1)C1CCCCC1 (stereo not drawn)
inactive: activity, negative = inhibition [1, 2] 2.78% | activity, negative = inhibition [1, 3] -4.74% | Potency (3D7) | Potency (7G8) | Potency (AA1029) | Potency (AS120) | Potency (ATS189) | Potency (ATS95) | Potency (C2A) | Potency (CP185) | outcome (CP191) | outcome (CP192) | outcome (CP194) | outcome (CP201)

Cc1cccc(C(=O)O)c1O
inactive: activity, negative = inhibition [1, 2] 14.5% | activity, negative = inhibition [1, 3] 2.46% | Potency (3D7) | Potency (7G8) | Potency (AA1029) | Potency (AS120) | Potency (ATS189) | Potency (ATS95) | Potency (C2A) | Potency (CP185) | outcome (CP191) | outcome (CP192) | outcome (CP194) | outcome (CP201)

NNC(=O)CP(=O)(c1ccccc1)c1ccccc1
inactive: activity, negative = inhibition [1, 2] 8.38% | activity, negative = inhibition [1, 3] 6.41% | Potency (3D7) | Potency (7G8) | Potency (AA1029) | Potency (AS120) | Potency (ATS189) | Potency (ATS95) | Potency (C2A) | Potency (CP185) | outcome (CP191) | outcome (CP192) | outcome (CP194) | outcome (CP201)

C=CCSCC1Nc2cc(Cl)c(S(N)(=O)=O)cc2S(=O)(=O)N1 (stereo not drawn)
inactive: activity, negative = inhibition [1, 2] 8.77% | activity, negative = inhibition [1, 3] 13.6% | Potency (3D7) | Potency (7G8) | Potency (AA1029) | Potency (AS120) | Potency (ATS189) | Potency (ATS95) | Potency (C2A) | Potency (CP185) | outcome (CP191) | outcome (CP192) | outcome (CP194) | outcome (CP201)

COC(=O)c1ccc(O)cc1
inactive: activity, negative = inhibition [1, 2] 3.79% | activity, negative = inhibition [1, 3] 9.44% | Potency (3D7) | Potency (7G8) | Potency (AA1029) | Potency (AS120) | Potency (ATS189) | Potency (ATS95) | Potency (C2A) | Potency (CP185) | outcome (CP191) | outcome (CP192) | outcome (CP194) | outcome (CP201)

CCCCC1(COC(=O)CCC(=O)O)C(=O)N(c2ccccc2)N(c2ccccc2)C1=O
inactive: activity, negative = inhibition [1, 4] 7.36% | activity, negative = inhibition [1, 5] 2.05% | Potency (3D7) | Potency (7G8) | Potency (AA1029) | Potency (AS120) | Potency (ATS189) | Potency (ATS95) | Potency (C2A) | Potency (CP185) | outcome (CP191) | outcome (CP192) | outcome (CP194) | outcome (CP201)

O=c1[nH]c(=O)c2ccccc2o1
inactive: activity, negative = inhibition [1, 2] 2.32% | activity, negative = inhibition [1, 3] 10.5% | Potency (3D7) | Potency (7G8) | Potency (AA1029) | Potency (AS120) | Potency (ATS189) | Potency (ATS95) | Potency (C2A) | Potency (CP185) | outcome (CP191) | outcome (CP192) | outcome (CP194) | outcome (CP201)
